# Assay results reported in PubChem BioAssay (Tox21).
# Unmarked numbers belong to inactive results. Calls follow the shape of the dose curve; as a rule, active = well fitted curve in the direction sought with a large enough effect in the repeat runs; inconclusive = weak or mixed curves; inactive = flat fitted curve, though single readings scatter.
# Experiment: qHTS assay to test for compound auto fluorescence at 535 nm (green) in HEK293 cell free culture (AID 720682)
# Conditions: cell-free medium, green autofluorescence 485/535 nm, active compounds read high; series mostly up to 91.3 µM; activity change: at the top concentration
# Excerpt: U.S. Tox21 Program National Center for Advancing Translational Sciences [NCATS] NIH Chemical Genomics Center [NCGC] U.S. Environmental Protection Agency [EPA] National Institutes of Environmental Health Sciences [NIEHS] National Toxicology Program [NTP] U.S. Food and Drug Administration [FDA] Tox21 Assay Overview: Compound auto fluorescence often interferes with screening of the compound library against various biological targets and signaling pathways. Some of these compounds may have fluorophoric properties. Such properties may interfere with the assay outputs resulting in false positives and/or negatives. To decrease such complications and ensure the compound activities are relevant in terms of biological response, the Tox21 10K compound library was screened for auto fluorescence. From the fluorophores used as reporter signals in our screening assays, the auto fluorescence equivalencies of compounds against three fluorophores have been evaluated: Triamterene, Fluorescein and Rose Bengal sodium for blue, green and red fluorescence, respectively. The fluorescence intensities were measured using Excitation/Emission wavelengths at 405/460nm, 485/535nm and 540/590nm for blue, green and red labels, respectively. This assay includes the green fluorescence data.
# Tox21 Assay Protocol Summary: 5 uL of culture medium (DMEM containing 10% FBS) per well was dispensed into black wall/clear bottom 1536-well plates using a Multidrop Combi Dispenser (ThermoFisher Scientific, Waltham, MA). After 23 nL compound or DMSO vehicle was transferred into assay plate by a pintool work station (Kalypsys, San Diego, CA), fluorescence intensities in the assay plates were measured by an Envision (PerkinElmer, Shelton, CT) plate reader using three labels for measuring blue, green and red fluorescence at […] 460, 535 and 590nm respectively.
# % is scaled to controls: 0 for no effect and ±100 for the full control effect.
row,Compound,activity change
1,O=[N+]([O-])c1cccc(S(=O)(=O)O)c1,-0.158% [at 95.7 µM]
2,O=C(O)c1ccc(-n2nc(-c3ccccc3O)nc2-c2ccccc2O)cc1,0.0168% [at 46 µM]
3,O=C1OC(=O)C2C3C=CC(C3)C12 (stereo not given),-0.135%
4,COc1ccc(S(=O)(=O)N2C(=O)[C@@](c3ccccc3OC)(N3C[C@H](O)C[C@H]3C(=O)N(C)C)c3cc(Cl)ccc32)c(OC)c1,0.0175%
5,CCCCCCCCCCCCCCCCCCOS(=O)(=O)O,0.0164%
6,CC1=CC=C(C(C)C)CC1,0.106%
7,C#Cc1cccc(Nc2ncnc3cc(OCCOC)c(OCCOC)cc23)c1,-0.108% [at 46 µM]
8,COC(C)(C)CCO,0.0149%
9,O=C1CCC(=O)O1,0.0958%
10,C=CCOc1ccccc1OCC(O)CNC(C)C (stereo not given),-0.0456% [at 18.6 µM]
11,CCC(C)c1cc(C(C)(C)C)c(O)c(C(C)(C)C)c1 (stereo not given),-0.005%
12,O=C(O)c1nc(Cl)c(Cl)c(Cl)c1Cl,-0.0015%
13,Nc1ccccc1S(=O)(=O)c1ccccc1,-0.0289%
14,C=CC1CC2C=CC1C2 (stereo not given),-0.0254%
15,CC1CCC(=O)C1=O (stereo not given),0.0889% [at 95.7 µM]
16,CCCCC(CC)COC(=O)COc1ccc(Cl)cc1Cl (stereo not given),-0.0692% [at 95.7 µM]
17,Clc1ccc2c(c1)CCc1cccnc1C2=C1CCNCC1,0.0656% [at 46 µM]
18,O=C1C(O)=C(O)C(=O)C(O)=C1O,-0.227% [at 46 µM]
19,CCCCCCCCO[C@@H]1O[C@H](CO)[C@@H](O)[C@H](O)[C@H]1O,0.0627%
20,Cc1cc(C(=O)O)ccc1[N+](=O)[O-],-0.0063%

row,Compound,activity change
1,O=C(CS)Nc1ccccc1,-0.0286% [at 46 µM]
2,CN1C[C@H]2c3ccccc3Oc3ccc(Cl)cc3[C@@H]2C1,-0.0267% [at 46 µM]
3,CCO[Si](CCCCl)(OCC)OCC,-0.005%
4,CNCCCN1c2ccccc2CCc2ccccc21,0.0761% [at 18.6 µM]
5,CN(C)CCN(Cc1ccccc1)c1ccccn1,-0.401% [at 46 µM]
6,CC(C)CC(=O)C1C(=O)c2ccccc2C1=O,0.0503%
7,COc1ccc(C(=O)Nc2nc3ccccc3c(NCc3ccccc3)c2C#N)cc1,-0.0076%
8,CCOc1ccc(N)c([N+](=O)[O-])c1,-0.0755%
9,CCCCCCc1ccc(-c2ccc(C#N)cc2)cc1,-0.0666%
10,S=C([S-])NCCNC(=S)[S-].[Mn+2],0.0264%
11,NCCCN1CCOCC1,-0.0381%
12,CCCn1cnc2c1c(=O)n(CCCCC(C)=O)c(=O)n2C,-0.0325% [at 46 µM]
13,O=C(c1ccc(F)cc1)C1CCN(CCn2c(=S)[nH]c3ccccc3c2=O)CC1,-0.0343% [at 46 µM]
14,C[C@@H]1C[C@H]2O[C@@]3(O[C@@H]2C(C)(C)O)[C@H](O)[C@@]2(C)[C@@H]4CC[C@H]5C(C)(C)[C@@H](O[C@@H]6OC[C@@H](O)[C@H](O)[C@H]6O)CC[C@@]56C[C@@]46CC[C@]2(C)[C@@H]13,0.0154%
15,COc1cc(Cl)ccc1Oc1ccc(Cl)cc1Cl,-0.126%
16,CC(C)(CO)[N+](=O)[O-],-0.0145%
17,CCCCCCCCCCCC(=O)OC[C@@H](O)[C@H]1OC[C@H](OCCO)[C@H]1OCCO,-0.0177%
18,CCCCCCCC/C=C\CCCCCCCC(=O)OCC,-0.0204%
19,CCCCc1nc2cccnc2n1Cc1ccc(-c2ccccc2-c2nnn[nH]2)cc1,-0.0359%
20,CCOC(=O)C(F)(F)F,-0.0043%
